Experimental data from PubChem BioAssay (EPA / NIEHS).
Active and inactive are the calls of the source. The calls were made as follows: active = hit-call score of the fitted dose curve at least 0.9, where 1 is the maximum; inactive = score below 0.9.

Read-out: Interleukin-8 (IL8), CXCL8 (gene 3576)
Assay: BSK_KF3CT_IL8: BioMAP Diversity Plus: KF3CT Assay for Interleukin-8 (IL8) Biomarker Activity (AID 2284254)
Settings: primary human keratinocytes with fibroblasts
Method: BSK_KF3CT is a cell-based, multiplexed-readout assay that uses keratinocytes and foreskin fibroblasts, a human skin primary cell co-culture, with measurements taken at 24 hours after chemical dosing in a 96-well plate.BSK_KF3CT_IL8 is an assay component measured in the BSK_KF3CT assay. It measures IL-8 antibody related to regulation of gene expression using ELISA technology.Data from the assay component BSK_KF3CT_IL8 was analyzed at the endpoint, BSK_KF3CT_IL8, in the positive analysis fitting direction relative to DMSO as the negative control and baseline of activity. Using a type of binding reporter, gain or loss-of-signal activity can be used to understand protein changes. To generalize the intended target to other relatable targets, this assay endpoint is annotated to the 'cytokine' intended target family, where the subfamily is 'interleukins'.
The levels of cell surface (or secreted, indicated by the prefix "s") biomarker endpoints were measured by ELISA. Overt cytotoxicity to cells in confluent adherent cultures (all systems other than the BT system) was assessed by measuring total protein levels using sulforhodamine B (SRB) staining in parallel cultures at the time of biomarker measurements, indicated as SRB endpoints. For proliferation assays for adherent cell types, individual cell types are cultured at sub-confluence and relative cell numbers quantified by SRB staining at time points optimized for each system (48 h: 3C and CASM3C systems; 72 h: BT and HDF3CGF systems; 96 h: SAg system). SRB was performed by staining cells with 0.1% SRB after fixation with 10% TCA and reading wells at 560 nm.Viability and proliferation of PBMC (T cells) was quantified by Alamar Blue reduction for the SAg and BT systems. For PBMC viability (referred to as PBMC Cytotoxicity within the assay endpoint names), cells were plated (75,000/well in a 96-well plate) and then chemical samples added for 1 h before addition of activators, SEB and TSST-1 (20 ng/mL final concentration each). Cells were incubated for 90 h. Then, Alamar Blue (20 uL/well) (Invitrogen, Cat DAL1100) was added for 6 h, and the plates were read with a fluorescence microplate reader at 546/580 nm (excitation/emission). For PBMC proliferation, cells were plated and activated as above but incubated for only 16 h prior to addition of Alamar Blue. Plates were read after 6 h.

Row | SMILES | outcome
1 | FC(F)(F)C(F)(F)C(F)(F)C(F)(F)C(F)(F)C(F)(F)I | inactive
2 | FC(F)(F)COC(OCC(F)(F)F)OCC(F)(F)F | inactive
3 | O=C(Cl)C(F)(F)C(F)(F)C(F)(F)C(=O)Cl | inactive
4 | OCCC(F)(F)C(F)(F)C(F)(F)C(F)(F)F | inactive
5 | O=S(=O)(O)CCC(F)(F)C(F)(F)C(F)(F)C(F)(F)C(F)(F)C(F)(F)F | inactive
6 | NCC(F)(F)C(F)(F)C(F)(F)C(F)(F)F | inactive
7 | FC(F)C(F)(F)COCC1CO1 (stereo not given) | inactive
8 | FC(F)=C(F)C(F)(F)C(F)(F)C(F)(F)C(F)(F)C(F)(F)C(F)(F)F | inactive
9 | OC(O)(C(F)C(O)(O)C(F)(F)F)C(F)(F)F | inactive
10 | C[Si](C)(C)C(F)(F)C(F)(F)C(F)(F)F | inactive
